Measured values taken from PubChem BioAssay AID1159554 (Broad Institute, 2015).
Values joined by “and” are separate entries in the source; they are usually repeats but may differ in a detail not shown here. Equal values may be shown once. Among all 94,000 compounds or so, about 2,100 (2.2%) were called active. No stated cut-off is given here; in the data, active means activity change below about -80%; inconclusive means no clear call, values can overlap the other calls; inactive means above that. For the sample, actives were picked, then their nearest neighbours and some compounds at random. More than one record can exist for a structure, and the calls need not agree.

Test: P. falciparum Dd2 growth inhibitors, primary screen, SYBR Green fluorescence, single dose replicates (AID 1159554)
Settings: 72 h, at 10 µM, stronger effect = lower value

Activity change, inactive:
Cc1ccc(S(=O)(=O)Nc2ccc3c(c2)C(=O)N([C@H](C)CO)C[C@H](C)[C@@H](CN(C)C(=O)Nc2ccc4c(c2)OCO4)OCCCC[C@@H](C)O3)cc1 -34.5%
C[C@@H]1CCCCO[C@H](CN(C)C(=O)Nc2cccc3ccccc23)[C@H](C)CN([C@@H](C)CO)C(=O)c2cc(NC(=O)CCCN(C)C)ccc2O1 0.619%
CCCNC(=O)C[C@@H]1CC[C@H]2[C@@H](COc3ccc(NC(=O)C4CCCC4)cc3C(=O)N2C)O1 5.93%
C[C@H]1CCCCO[C@H](CN(C)S(=O)(=O)c2ccc(F)cc2)[C@@H](C)CN([C@@H](C)CO)C(=O)c2cc(NS(=O)(=O)c3cn(C)cn3)ccc2O1 9.89%
CCNC(=O)[C@H]1[C@H](CO)[C@H]2Cn3c(ccc(C4=CCCC4)c3=O)[C@@H]1N2S(=O)(=O)c1cn(C)cn1 21.7%
C[C@H](CO)N1C[C@H](C)[C@@H](CN(C)S(C)(=O)=O)Oc2c(NC(=O)c3ccc(-c4nccs4)cc3)cccc2C1=O -4.15%
C[C@H]1CCCCO[C@@H](CN(C)C(=O)Nc2cccc3ccccc23)[C@@H](C)CN([C@@H](C)CO)C(=O)c2cc(NS(=O)(=O)c3ccc(Cl)cc3)ccc2O1 -44.1%
CN1C(=O)c2cc(NC(=O)c3cccc(F)c3)ccc2OC[C@H]2O[C@@H](CC(=O)NCc3ccccc3Cl)CC[C@@H]21 -47.4%
CC(C)NC(=O)Nc1ccc2c(c1)C(=O)N([C@@H](C)CO)C[C@@H](C)[C@@H](CN(C)C(=O)Nc1ccc(C(F)(F)F)cc1)OCCCC[C@H](C)O2 -63.3%
CCCNC(=O)N1CC2(C1)CN(Cc1cccc(F)c1)[C@@H](CO)c1[nH]c3cc(OC)ccc3c12 -63.2%
Cc1noc(C)c1NC(=O)Nc1ccc2c(c1)C(=O)N([C@H](C)CO)C[C@H](C)[C@H](CN(C)Cc1ccc(Oc3ccccc3)cc1)O2 -39.9%
COCCNC[C@@H]1[C@H](c2ccccc2)[C@H](CO)N1c1nc(C)c(C)s1 -28.1%
C[C@@H]1CN([C@H](C)CO)C(=O)c2cc(-c3ccccc3)cnc2O[C@H]1CN(C)C(=O)NC1CCCC1 -13%
CO[C@H]1CN(C)C(=O)c2cc(NC(=O)c3nc4ccccc4s3)ccc2OC[C@H](C)N(Cc2cccnc2)C[C@@H]1C -15.4%
C[C@H]1CCCCO[C@@H](CN(C)C(=O)c2ccccc2)[C@@H](C)CN([C@@H](C)CO)C(=O)c2cc(NS(=O)(=O)c3cccs3)ccc2O1 -57.2%
CCCN(C)C[C@H]1OCCCC[C@H](C)Oc2ccc(NS(=O)(=O)c3ccc(C)cc3)cc2C(=O)N([C@@H](C)CO)C[C@H]1C -65.3%
Cc1noc(C)c1NC(=O)Nc1ccc2c(c1)CC(=O)N([C@H](C)CO)C[C@@H](C)[C@@H](CN(C)Cc1ccncc1)O2 3.85%
CC(=O)N1Cc2cc(C(=O)NCc3cc(F)cc(F)c3)nc(-c3cccc(C4=CCCC4)c3)c2[C@@H]1CCO -66.6%
Cc1ccc(S(=O)(=O)N2C[C@@H](O)COC[C@@H]3O[C@H](CC(=O)NCCCN(C)C)CC[C@H]32)cc1 -1.46%
COc1ccc(S(=O)(=O)N(C)C[C@H]2OCCCC[C@H](C)Oc3ccc(NC(=O)CCC(F)(F)F)cc3C(=O)N([C@@H](C)CO)C[C@@H]2C)cc1 -55.8%
N#C[C@@H]1[C@H](c2ccccc2C2=CCCCC2)[C@@H](CO)N1S(=O)(=O)c1cccc(F)c1 -43.9%
O=S(=O)(NC[C@H]1[C@@H](c2ccccc2)[C@@H](CO)N1CC1CC1)c1ccccc1 10.7%
CCC(=O)N1CC2(CN(Cc3ccc(Cl)cc3)C2)c2c([nH]c3cc(OC)ccc23)[C@@H]1CO -23%
CCC(=O)Nc1ccc2c(c1)C(=O)N(C)C[C@H](OC)[C@H](C)CN(C(=O)c1ccccn1)[C@@H](C)CO2 15.8%
Cc1noc(C)c1S(=O)(=O)Nc1ccc2c(c1)C(=O)N([C@@H](C)CO)C[C@H](C)[C@H](CN(C)Cc1ccc(C(=O)Nc3ccccc3N)cc1)O2 -52.6%
Cc1ccc(S(=O)(=O)N(C)C[C@H]2OCc3ccccc3-c3ccccc3C(=O)N([C@@H](C)CO)C[C@@H]2C)cc1 -59.6%
O=C(c1ccc(F)cc1)N1CC2(C1)[C@H](c1ccccc1)[C@@H](CO)N2Cc1ccccn1 -24.5%
COc1ccc(CN(C)C[C@H]2Oc3ccc(NS(=O)(=O)c4ccc(Cl)cc4)cc3CC(=O)N([C@@H](C)CO)C[C@H]2C)cc1 12.9%
CN1C(=O)c2cc(NC(=O)C3CCCC3)ccc2OC[C@H]2O[C@@H](CC(=O)NCCc3ccncc3)CC[C@H]21 22.6%
CCCNC(=O)Nc1ccc2c(c1)C(=O)N(C)C[C@@H](OC)[C@H](C)CN(CCC)[C@@H](C)CO2 21.3%
C[C@H](CO)N1C[C@H](C)[C@@H](CN(C)C(=O)c2ccncc2)Oc2cc(C3=CCCCC3)ccc2S1(=O)=O -11.8%

Activity change, active:
COc1ccc2c3c([nH]c2c1)[C@H](CO)N(Cc1cccc(F)c1)CC31CCN(CC2CC2)CC1 -83.2%
CCC(=O)N1CC2(C1)CN(Cc1ccccc1Cl)[C@@H](CO)c1[nH]c3cc(OC)ccc3c12 -91.3%
C/C=C/c1ccc([C@@H]2[C@H](CO)N(CC3CCCC3)C23CN(C(=O)CC2CC2)C3)cc1 -85%
C[C@@H]1CN([C@@H](C)CO)S(=O)(=O)c2ccc(C#Cc3ccccc3F)cc2O[C@H]1CN(C)C(=O)c1ccc2c(c1)OCO2 -85.3%
COc1ccc2c3c(n(C)c2c1)[C@H](CO)N(CC1CCCCC1)CC31CCN(Cc2nccs2)CC1 -91%
Cc1noc(C)c1S(=O)(=O)Nc1ccc2c(c1)C(=O)N([C@@H](C)CO)C[C@H](C)[C@@H](CN(C)C(=O)Nc1cccc3ccccc13)OCCCC[C@H](C)O2 -88.5%
C[C@H]1CN([C@@H](C)CO)C(=O)c2c(c3ccccc3n2C)-c2ccccc2CO[C@H]1CN(C)S(=O)(=O)c1ccc(C#N)cc1 -85.2%
COc1ccc(C#Cc2ccc3c(c2)O[C@@H](CN(C)C(=O)Nc2cccc(OC)c2)[C@H](C)CN([C@H](C)CO)S3(=O)=O)cc1 -89.8%

Activity change, -91.7% (active) and -72.1% (inactive):
c1ccc(-c2ccc(C3[C@@H]4CN(Cc5cccnc5)C[C@H]3N4)cc2)cc1 (stereo not given in full)
